# FBW7 activator: activators of human E3 ligase FBW7 | Q969H0 | AlphaScreen FBW7–phospho-cyclin E peptide binding, activator screen | normalized activity (activation), % at 26.1 µM | hit rate 0.13% among 650,000; in the data active = normalized activity above about 1.9%;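 also: purified mutant Fbw7 with reduced substrate affinity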
# Target sequence (Q969H0 whole entry, looked up): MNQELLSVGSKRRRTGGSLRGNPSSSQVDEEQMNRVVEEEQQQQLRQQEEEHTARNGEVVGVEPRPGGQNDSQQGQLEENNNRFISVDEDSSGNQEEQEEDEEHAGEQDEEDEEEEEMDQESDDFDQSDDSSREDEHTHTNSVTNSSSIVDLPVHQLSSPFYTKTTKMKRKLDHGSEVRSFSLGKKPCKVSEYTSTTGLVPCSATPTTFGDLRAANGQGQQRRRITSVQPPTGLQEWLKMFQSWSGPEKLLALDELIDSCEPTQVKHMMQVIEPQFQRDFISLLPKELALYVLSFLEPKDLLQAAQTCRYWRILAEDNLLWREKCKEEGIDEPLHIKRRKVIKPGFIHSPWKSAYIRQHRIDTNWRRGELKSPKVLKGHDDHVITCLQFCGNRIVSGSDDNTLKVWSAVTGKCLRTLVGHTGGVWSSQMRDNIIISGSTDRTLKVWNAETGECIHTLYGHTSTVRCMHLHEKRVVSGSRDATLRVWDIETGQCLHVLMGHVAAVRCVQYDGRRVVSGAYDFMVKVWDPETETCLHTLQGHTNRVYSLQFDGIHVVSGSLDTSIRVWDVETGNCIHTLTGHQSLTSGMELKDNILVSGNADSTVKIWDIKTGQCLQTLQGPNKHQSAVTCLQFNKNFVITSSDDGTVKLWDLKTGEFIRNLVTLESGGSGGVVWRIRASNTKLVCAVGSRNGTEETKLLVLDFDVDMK
# TEAD-YAP inh: TEAD-YAP interaction inhibition; HEK-TIYL cells, TEAD-Gal4/YAP UAS-luciferase luminescence; inhibition, % at 9.12 µM; hit rate 1.4% among 640,000; in the data active = inhibition above about 32%;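 also: 0% = median of test compound wells and 100% = reference inhibitor wells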
# GPR151 activ: activates the human receptor GPR151 | Q8TDV0 | PathHunter beta-arrestin GPR151 cells, luminescence | activation, % at 11.2 µM | hit rate 1% among 650,000 | AID 1508602; in the data active = activation above about 4.9%;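 also: 0% = median of compound wells and 100% = cells with positive control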
# MITF primary: human MITF inhibition, primary screen. AlphaScreen MITF homodimerization, bead proximity signal. inhibition, % at 2.6 µM. hit rate 0.91% among 650,000; in the data active = inhibition above about 50%;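 also: 0% = vehicle wells with protein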
# MITF confirm: confirmation of human MITF inhibitors. shares compounds with MITF primary. AlphaScreen MITF homodimerization, biotin/His-MITF beads. inhibition, % at 2.6 µM. hit rate 16% among 4,700. AID 1259372;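 active = inhibition above a cutoff derived from the DMSO control wells, cut at about 28% in these data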;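 also: 0% = MITF dimer wells with DMSO only; inhibitors lower the bead chemiluminescence by keeping MITF from dimerizing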
# AS interf DR: optically interferes with AlphaScreen signal in dose response; shares compounds with MITF primary; AlphaScreen optical interference counterscreen, cell-free; IC50, µM; hit rate 6% among 480; call rule not given here
# AS interf ctr: counter-screen: compounds optically interfering with AlphaScreen; shares compounds with MITF primary; LysRS AlphaScreen counterscreen, signal interference, triplicate; inhibition, % at 2.6 µM; hit rate 7.6% among 4,700; AID 1259376;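 active = inhibition above a cutoff derived from the DMSO control wells, cut at about 30% in these data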
# Starred values were filed as active, the others as inactive; nt = not tested or not shown. This is a sample that favours compounds with a hit; in the whole collection about 3.5% have one here.
SMILES,FBW7 activator,TEAD-YAP inh,GPR151 activ,MITF primary,MITF confirm,AS interf ctr,others
Oc1ccc(/C=N/Nc2ccc3ccccc3n2)c(O)c1O,-1,-30,-1,21,nt,nt,
Cc1nc2nc[nH]n2c(=O)c1NS(=O)(=O)c1ccc2c(c1)n(C)c(=O)n2C,0,4,-1,64*,-3,-6,
COc1cc(Nc2nc(Nc3cc(OC)c(OC)c(OC)c3)c3ncn(Cc4ccc(C(F)(F)F)cc4)c3n2)cc(OC)c1OC,0,10,-1,-6,nt,nt,
COC(=O)c1ccc(CN2CCN(Cc3nc4ccccc4n3Cc3ccccc3)CC2)o1,-1,-12,0,67*,11,27,
Cc1cc(C)cc(NC(=O)COC(=O)c2cc[n+]([O-])cc2)c1,0,1,0,-5,nt,nt,
c1ccc(CC2(c3ccccc3)CCNC2)cc1 (configuration not stated),0,-5,0,56*,-1,-1,
CCC(C)c1ccccc1OCCCCN1CCOCC1 (configuration not stated),0,-2,0,51*,-8,-6,
O=[N+]([O-])c1ccccc1/C=C/CN1CCN(Cc2ccc3c(c2)OCO3)CC1,0,10,0,59*,-2,0,
CCOC(=O)c1csc(NC(=O)Nc2ccc(Cl)cc2)n1,0,-7,-1,-6,nt,nt,
CC(C)CCNCC(=O)Nc1ccccc1N1CCCCC1,0,-3,1,58*,7,18,
CC(C)(C)c1ccc(C(=O)C2CCCN(C(=O)C[n+]3cc(=O)o[nH]3)C2)cc1 (configuration not stated),1,3,-1,1,nt,nt,
O=C(O)c1c(-c2ccccc2)oc2ccc(O)cc12,-1,-3,0,-2,nt,nt,
NC(=O)c1ccccc1Nc1cc(Oc2ccccc2F)ncc1C(F)(F)F,0,-1,3,-2,nt,nt,
CCOC(=O)C1(CCc2ccccc2)CCN(C(=O)CCn2cnnn2)CC1,0,-23,2,61*,-1,8,
COc1cccc(CN2CCN(C(=O)c3cccc(Cl)c3)CC2)c1,0,0,0,58*,11,15,
O=C(Cn1c2ccccc2c(=O)c2cc(Cl)ccc21)Nc1ccc(F)cc1F,0,1,1,-3,nt,nt,
CC(C)C(=O)Nc1cccc(NC(=O)c2cccc(Br)c2)c1,0,-6,0,-8,nt,nt,
O=C(Cn1nc(-c2ccc3c(c2)OCCO3)ccc1=O)Nc1ccccc1-c1ccccc1,0,5,0,72*,9,10,
FC(F)(F)c1ccccc1CN1CCOCC1,0,8,0,77*,3,-1,
COc1ccc(OC)c(NC2=C(Cl)C(=O)N(Cc3ccccc3)C2=O)c1,0,9,-2,26,nt,nt,
O=C1COc2ccc(NS(=O)(=O)Cc3cc(Cl)cc(Cl)c3)cc2N1,0,3,1,4,nt,nt,
COc1ccc(C(=O)N2CCN(Cc3cccc(Cl)c3)CC2)cc1OC,0,-3,-2,51*,5,12,
C/C(=N\NC(=O)c1n[nH]c2c1CCCC2)c1ccc(O)cc1,0,24,-1,6,nt,nt,
CCOC(=O)N1CCC(N2C(=O)c3ccccc3C2Nc2ccccc2C(=O)OC)CC1 (configuration not stated),0,2,-1,62*,3,13,
Cc1c(C(=O)N2CCN(c3ccc(-c4ccccn4)nn3)CC2)cnn1-c1ccccc1,-1,-4,1,75*,96*,101*,
SMILES,FBW7 activator,TEAD-YAP inh,GPR151 activ,MITF primary,MITF confirm,AS interf ctr,others
COc1ccc(C(=O)N2CCN(Cc3cccnc3)CC2)cc1OC,0,7,-1,78*,17,8,
Cc1cnc(Nc2nc3ccccc3n2C)nc1Nc1ccccc1,0,-17,-1,73*,-6,14,
O=C(c1ccco1)N1Cc2ccccc2OC(c2ccccc2)C1 (configuration not stated),1,-3,-2,18,nt,nt,
CNS(=O)(=O)c1ccc(N/C=C(\C#N)c2nc3ccccc3o2)cc1,0,-30,1,12,nt,nt,
COc1cc(C=Nc2ccc(N(C)C)cc2)cc(I)c1O,1,21,1,77*,45*,30,AS interf DR=>6.5
CC(C)n1c(=O)n(CC(=O)Nc2ccc3c(c2)OC(C)(C)O3)c2cccnc21,0,2,1,-2,nt,nt,
CSc1ccccc1NC(=O)CN(C)C(C)C(=O)NCc1ccc2c(c1)OCO2 (configuration not stated),0,9,4,88*,-3,13,
Cc1ccc(C)c2sc(NC(=O)C3=COCCO3)nc12,0,-13,3,-12,nt,nt,
COc1ccc(/C=C2/C(=O)NC(=O)N(Cc3ccco3)C2=O)cc1OC,-1,4,1,33,nt,nt,
COc1ccc(C)cc1Nc1cnn(C23CC4CC(CC(C4)C2)C3)c(=O)c1Cl,0,10,2,4,nt,nt,
CCn1c(Sc2ccc(C=O)cc2[N+](=O)[O-])nnc1-c1ccco1,0,1,-1,4,nt,nt,
Fc1ccc(-c2cc(NCCCn3ccnc3)nc(-c3ccccn3)n2)cc1,-1,5,-1,56*,24,62*,
COc1cc(CN2CCN(Cc3ccccc3C(F)(F)F)CC2)cc(OC)c1O,0,-1,-1,68*,2,23,
C=CCc1ccccc1OCCOCCN1CCCCC1,0,2,-2,79*,11,25,
Cc1ccc2nc(C3CCN(S(=O)(=O)c4ccc5c(c4)OCCO5)CC3)[nH]c2c1,0,8,1,66*,12,19,
COc1ccc(C2=CC(c3cc(OC)ccc3OC)n3nnnc3N2)cc1 (configuration not stated),0,-4,0,4,nt,nt,
O=C(CNCCCN1CCOCC1)Nc1ccc2c(c1)OCO2,0,2,-1,71*,4,12,
CC1CCCCC1NCc1ccc([N+](=O)[O-])cc1 (configuration not stated),0,7,0,75*,-9,-4,
COc1cc(OC)cc(C(=O)N2CCN(C3CCC(c4ccccc4)CC3)CC2)c1 (configuration not stated),1,13,-1,34,nt,nt,
CCc1nnc2n1N(C(C)=O)C(c1ccc([N+](=O)[O-])cc1)=C(C(C)=O)S2,-1,3,1,0,nt,nt,
CCCSc1nnc2c(n1)OC(c1cccc(OC)c1OCC(=O)O)Nc1ccc(Br)cc1-2 (configuration not stated),0,-7,3,0,nt,nt,
O=C(c1ccncc1)N1CCN(Cc2ccco2)CC1,0,-11,-1,76*,4,0,
CN1CCC(N(C)CC(=O)Nc2ccc3c(c2)OC(F)(F)O3)CC1,0,9,1,57*,-7,0,
Cc1cccc(-n2c(O)c(/C=N/NC(=O)c3ccccc3Cl)c3ccccc3c2=O)n1,0,-3,-1,3,nt,nt,

# Screens: PubChem, The Scripps Research Institute Molecular Screening Center
